# Screening data deposited in PubChem by National Center for Advancing Translational Sciences (NCATS).
# Shown are actives, neighbours in structure and some others; about 13% of the full set was active somewhere.
# Shiga inhibitor – Shiga toxin inhibition | inhibition, % at 38.7 µM | Vero cells, Shiga toxin protein synthesis inhibition reporter | AID 2315 | hit rate 9.2% among 290,000; in the data active = inhibition mostly above about 28%, no sharp cut-off; inactive = mostly below about 43%; also: 0% is about no effect
# Marburg entry inh – Marburg virus entry inhibition; Marburg virus pseudotyped entry inhibition, cell reporter; Potency, µM (doses to about 37.8 µM), for the others: at the top dose activity change, negative = inhibition, hits mostly inhibitors; hit rate 1.8% among 300,000; AID 540276; calls by dose curve; tested in HEK293 cells; also: potency is read from the fitted curve at half-maximal effect; % is scaled to controls: 0 for no effect and ±100 for the full control effect
# HCV inhibitor – blocks hepatitis C virus | Huh7.5.1 HCVcc-Cre infection, luciferase reporter, 44 h | hit rate 3.4% among 340,000 | Potency, µM (doses to about 41.8 µM), for inactives: at the top dose activity change, negative = inhibition, hits mostly inhibitors; active = well fitted inhibition curve with a large enough effect; inconclusive = small, poorly fitted or top-dose-only effect, or another doubt; inactive = no such curve, though single readings can be large or run the other way; also: potency is read from the fitted curve at half-maximal effect; % is scaled to controls: 0 for no effect and ±100 for the full control effect
#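 1,000 cells/well; 4 h culture; + compound; + HCVcc-Cre (~0.5 moi); 44 h; luciferase substrate, RT 15 min; read 15 sec.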
# LASV entry inh – blocks Lassa virus binding to or entry into cells; Lassa virus pseudotype entry inhibition, cell reporter; Potency, µM (titrated, usually from 37.9 µM), for inactives: at the highest dose activity change, negative = inhibition, hits mostly inhibitors; hit rate 1.2% among 300,000; calls by dose curve; tested in HEK293 cells; also: potency is read from the fitted curve at half-maximal effect; % is scaled to controls: 0 for no effect and ±100 for the full control effect; nearly all actives have a fitted effect of over 50% in size
# Cycloheximide cs – counter-screen hit for Shiga toxin inhibitors, cycloheximide; AID 2314; max response, %; cell reporter, cycloheximide protein synthesis inhibition counterscreen; hit rate 12% among 300,000; in the data active = max response mostly above about 13%, no sharp cut-off; inactive = mostly below about 14%; also: read at 38.3 µM for the half of the compounds with a filed dose; 0% is about no effect
# FMDV antiviral – antivirals against foot and mouth disease virus; FMDV antiviral cell-based qHTS; Potency, µM (doses to about 57.9 µM), for the others: at the top dose activity change, negative = inhibition, most hits filed as inhibitors; hit rate 1.2% among 410,000; calls by dose curve; tested in HEK293T cells; also: read-out not given here; potency is read from the fitted curve at half-maximal effect; % is scaled to controls: 0 for no effect and ±100 for the full control effect; nearly all actives have a fitted effect of over 45% in size
# * hit, by the source's call; ? = inconclusive; · = no result shown; + = active, no number; [ ] = dose if it differs, or a comment.
SMILES,Shiga inhibitor,Marburg entry inh,HCV inhibitor,LASV entry inh,Cycloheximide cs,FMDV antiviral
COc1ccc(-c2nc3ccccc3c(=O)[nH]2)cc1,56*,13µM*,4%,?,43*,17%
O=S(=O)(Nc1ccc2c(c1)OCCO2)c1cccs1,83*,11%,4%,10%,54*,·
CC(C)(C)NC(=O)COC(=O)c1ccccc1OCC(=O)Nc1ccc(Br)cc1,35*,?,-1%,0%,17*,1%
N#CC1=C(N)NC(SCC(=O)Nc2ccccc2)=C(C#N)C12CCCCC2,-6,-6%[46.1 µM],?,11%,-3,?
O=[N+]([O-])c1ccc(/C=N/N/C(=N/c2ccccn2)c2ccccn2)cc1,50,?,-18%,?,40*,·
CNC[C@H]1Oc2cc(Br)ccc2S(=O)(=O)N([C@@H](C)CO)C[C@H]1C,·,·,·,·,·,4%
CCOC(=O)C1CCCN(C(=O)Nc2c(-c3ccccc3)noc2C)C1 (stereo unspecified),2,3%,20%,9%,-2,-3%
CC(=O)c1cccc(N2Cc3ccccc3C2=NC(=O)CCl)c1,43,?,-13%,?,25*,-29%
CCN(CC)c1nc(N2CCOCC2)c(C#N)c2c1CN(C)CC2,-21,4%,?,2%,-6,0%
CCOC(=O)c1ccc(S(=O)(=O)N2CCN(C(=O)c3cc(=O)c4ccccc4o3)CC2)cc1,11,?,-10%,-23%,-4,-5%
Cc1cccc(C(=O)n2c(=S)nc3ccccn32)c1,83*,-3%,4%,?,29*,-46%
CCOc1ccc(NC(=O)c2cnn3c(C(F)F)cc(-c4ccc(C)cc4)nc23)cc1,·,2%[46.1 µM],·,20%[46.1 µM],·,-15%
COc1ccc(C(=O)Nc2ccc(NC(=O)c3cnccn3)cn2)cc1,10,9%,13µM*,-20%,1,·
Cc1ccc(OCCSc2nnc(-c3cccs3)o2)cc1Cl,·,-2%[46.1 µM],·,5%[46.1 µM],·,2%
CC1Cc2ccccc2N1C(=O)COC(=O)c1ccco1 (stereo unspecified),·,·,·,·,·,-13%
CCNC(=S)NCc1ccc2[nH]c(C)cc2c1,-4,-2%,1%[8.37 µM],2%,3,-17%
CCn1cc(CCC(=O)NCc2ccccc2OC)c2ccccc21,17,·,10µM*,2%[46.1 µM],1,7%
CCOC(=O)CN1N=C(/C=C/c2ccc(OC)cc2)CCC1=O,18,?,-3%,-4%,12,-17%
COc1ccc(/C=C/C(=O)c2ccc(O)cc2)cc1,64*,·,10%,·,37*,36%
COc1ccc(C(=O)N(c2ccc(OC)cc2)S(=O)(=O)c2ccc3c(c2)n(C)c(=O)n3C)cc1,·,?,·,?,·,4%
COCC1CCCN(C(=O)c2ccc3oc(CCCc4ccccc4)nc3c2)C1 (stereo unspecified),12,7%[46.1 µM],?,-1%[46.1 µM],2,0%
COc1cccc(NC(=O)c2oc3ccccc3c2NC(=O)c2ccccc2C)c1,·,0%[46.1 µM],·,7%[46.1 µM],·,-7%
COc1cccc(/C=C(/C(=O)OCC(=O)NC2CCCCCCC2)c2ccccc2)c1,-13,-12%,11µM*,-8%,1,?
O=S(=O)(/N=C(/Nc1cccnc1Cl)c1ccccc1)c1ccccc1,·,·,13%,·,·,-2%
O=C(CSc1nnc(-c2ccncc2)o1)Nc1ccccc1Cl,4,6%[46.1 µM],9%,26%,10,7%
SMILES,Shiga inhibitor,Marburg entry inh,HCV inhibitor,LASV entry inh,Cycloheximide cs,FMDV antiviral
O=C(c1cnccn1)N1CCc2ccccc21,8,6%,14%,17%,13,19%
O=C(COC(=O)c1ccccc1)c1ccc(S(=O)(=O)N2CCCCC2)cc1,·,3%,18%,-6%,·,-29%
CCCN(CC(=O)Nc1ccccc1C)C(=O)Cc1c[nH]c2ccccc12,·,-5%,5%,-15%,·,-10%
CCn1c(NN=O)nc2ccccc21,4,?,6.3µM*,?,-3,-12%
CN1CCC(C(=O)Nc2n[nH]c3nc(-c4ccc(O)cc4)c(Br)cc23)CC1,·,·,·,20µM*,·,·
O=C(Cc1ccccc1)Nc1nonc1NC(=O)c1ccccc1,-1,13µM*,-2%,?,-1,17%
CCC(C(=O)NC1CCCCC1)n1c(SCc2cccc(C)c2)nc2ccncc21 (stereo unspecified),21,?,?,31%[46.1 µM],26*,7%
COCCn1c(SCC(=O)Nc2cccc(NC(C)=O)c2)nc2c([nH]c3ccccc32)c1=O,-3,-10%,-3%,-1%,-2,-4%
Cc1oc(-c2cc(F)ccc2F)nc1CN1CCC(C(=O)N2CCOCC2)CC1,-5,?,-4%,13%,-2,-24%
